From PubChem BioAssay (Tox21)
Results filed as inconclusive are left out. Calls of active or inactive are those of the source. Unless noted, calls come from the whole dose curve; as a rule, active = well fitted curve in the direction sought with a large enough effect in the repeat runs; inconclusive = weak or mixed curves; inactive = no such curve, though single readings can be large; an effect the other way counts as inactive or inconclusive.

What was measured:
[1] = qHTS assay to identify small molecule agonists of the TGF-beta/Smad signaling pathway - cell viability counter screen (AID 1346829); note: top concentration of the series differs between compounds; nearly all actives have a fitted effect of over 45% in size
Summary of the method: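 After overnight seating at 37 C and 5% CO2, reporter cells got compounds for 5 hr and FRET substrate for 2 hr; cell viability then came from CellTiter-Glo luminescence.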

[2] = qHTS assay to identify small molecule agonists of the TGF-beta/Smad signaling pathway (AID 1346859; active = well fitted activation curve with a large enough effect in the signal ratio in the repeat runs, not every such curve was filed as active; the % refers to the signal ratio; note: series mostly up to about 77 µM)
Summary of the method: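 Dual-wavelength fluorescence (460/530 nm emission) quantified beta-lactamase expression under the Smad binding element in HEK 293T cells following 5 hr compound treatment at 37 C.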

[3] = molecular target: Thyrotropin-releasing hormone receptor (Homo sapiens) (UniProt P34981); test: qHTS assay to identify small molecule antagonists of the thyrotropin-releasing hormone receptor (TRHR) signaling pathway (AID 1346877; active = well fitted inhibition curve with a large enough effect in the repeat runs, not every such curve was filed as active; note: series mostly up to about 51 µM)
Summary of the method: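 Screening used HEK293 cells engineered with TRHR, with a brief 5 min room-temperature compound exposure preceding addition of TRH to 1 nM. The read-out was kinetic calcium-dye fluorescence, concentration-response from 15 doses in triplicate.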

[4] = molecular target: Thyrotropin-releasing hormone receptor (Homo sapiens) (UniProt P34981); test: qHTS assay to identify small molecule agonists of the thyrotropin-releasing hormone receptor (TRHR) signaling pathway (AID 1346891; calls by dose curve;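 note: HEK293 cells expressing TRHR with calcium dye readout; series mostly up to about 58 µM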)
Summary of the method: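 Kinetic fluorescence (3 min, 1 s intervals) reported intracellular calcium after compound transfer onto TRHR-Hek293 cells pre-loaded with dye for 2 h at 37 °C.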

[5] = Caspase-3/7 induction in HepG2 cells by small molecules, qHTS assay (AID 1346978); note: nearly all actives have a fitted effect of over 15% in size
Summary of the method: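 Wild-type HepG2 cells (2,000/well) were settled 5 h at 37 C, 5% CO2, then exposed to compounds in DMSO for 17 h. Caspase-3/7 activity was read by luminescence 30 min after adding Caspase-Glo 3/7 reagent at room temperature.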

[6] = Caspase-3/7 induction in CHO-K1 cells by small molecules, qHTS cell viability counter screen (AID 1346979); note: nearly all actives have a fitted effect of over 35% in size
Summary of the method: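 Seeding: 1,500 CHO-K1 cells/well. Rest: 5hr, 37C. Treatment: compounds in DMSO, 16hr. Read: CellTiter-Fluor, 1hr, fluorescence.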

[7] = Caspase-3/7 induction in CHO-K1 cells by small molecules, qHTS assay (AID 1346980); note: nearly all actives have a fitted effect of over 15% in size
Summary of the method: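 Wild-type cells were seeded at 1,500 per well and settled 5 hr at 37 C, 5% CO2, then exposed to DMSO-dissolved compounds for 17 hr. Caspase-Glo 3/7 reagent was added, and luminescence was read after 30min at room temperature.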

[8] = Caspase-3/7 induction in HepG2 cells by small molecules, qHTS cell viability counter screen (AID 1346981); note: series mostly up to about 92 µM; nearly all actives have a fitted effect of over 30% in size
Summary of the method: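 Multiplexed with the caspase-3/7 assay: HepG2 cells, 16 hr compound treatment, CellTiter-Fluor viability detection by fluorescence.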

[9] = molecular target: Nuclear receptor subfamily 1 group I member 2 (Homo sapiens) (UniProt O75469); test: Human pregnane X receptor (PXR) small molecule agonists, qHTS assay (AID 1346982); note: nearly all actives have a fitted effect of over 35% in size; note: potency is the fitted concentration of half-maximal effect
Summary of the method: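 We seeded PXR-Luc HepG2 cells in assay medium containing 5% charcoal-stripped FBS, added compounds 5 hr later, incubated 24 hr, and read luminescence with ONE-Glo reagent.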

[10] = molecular target: Cytochrome P450 2D6 (Homo sapiens) (UniProt P10635); test: Cytochrome P450 Family 2 Subfamily D Member 6 (CYP2D6) small molecule antagonists: luciferase reporter qHTS assay (AID 1671196); note: nearly all actives have a fitted effect of over 50% in size; note: potency is the fitted concentration of half-maximal effect
Summary of the method: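 Luminescence (RLU), read 20 min after detection reagent, indicated CYP2D6 conversion of proluciferin to luciferin during a 1 h NADPH-dependent reaction at room temperature.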

[11] = molecular target: Cytochrome P450 2C19 (Homo sapiens) (UniProt P33261); test: Cytochrome P450 Family 2 Subfamily C Member 19 (CYP2C19) small molecule antagonists: luciferase reporter qHTS assay (AID 1671197); note: nearly all actives have a fitted effect of over 65% in size; note: potency is the fitted concentration of half-maximal effect
Summary of the method: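 Inhibition of CYP2C19 was scored from loss of luminescence in a P450-Glo proluciferin substrate assay, NADPH-started and run 1 h at 37C, with ketoconazole as positive control.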

[12] = molecular target: Cytochrome P450 2C9 (Homo sapiens) (UniProt P11712); test: Cytochrome P450 Family 2 Subfamily C Member 9 (CYP2C9) small molecule antagonists: luciferase reporter qHTS assay (AID 1671198); note: series mostly up to about 120 µM; nearly all actives have a fitted effect of over 50% in size
Summary of the method: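 CYP2C9 activity was measured with a P450-Glo proluciferin substrate. Enzyme–substrate mix was held with compound for 10 min at room temperature, then NADPH regeneration solution was added for 1 h at 37C. Luciferin product was read as luminescence.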

[13] = molecular target: Cytochrome P450 1A2 (Homo sapiens) (UniProt P05177); test: Cytochrome P450 Family 1 Subfamily A Member 2 (CYP1A2) small molecule antagonists: luciferase reporter qHTS assay (AID 1671199); note: nearly all actives have a fitted effect of over 50% in size; note: potency is the fitted concentration of half-maximal effect
Summary of the method: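 CYP1A2 turnover of a luminogenic substrate was quantified after 1 h with NADPH regeneration at room temperature. Furafylline served as positive control.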

[14] = molecular target: Voltage-gated inwardly rectifying potassium channel KCNH2 (Homo sapiens) (UniProt Q12809); test: Human Ether-a-go-go-Related Gene (hERG) channel small molecule antagonists: fluorescence cell-based qHTS assay (AID 1671200);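 note: hERG-expressing U2OS cells given a thallium stimulus after FluxOR II dye loading; series mostly up to about 77 µM; nearly all actives have a fitted effect of over 50% in size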
Summary of the method: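 First, 1000 cells per well are seeded and cultured overnight at 37 C. Next, FluxOR II dye is loaded for 1 h at room temperature, protected from light. After 10 more minutes, stimulus is added and fluorescence is read.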

[15] = molecular target: Cytochrome P450 3A4 (Homo sapiens) (UniProt P08684); test: Cytochrome P450 Family 3 Subfamily A Member 4 (CYP3A4) small molecule antagonists: luciferase reporter qHTS assay (AID 1671201); note: nearly all actives have a fitted effect of over 50% in size; note: potency is the fitted concentration of half-maximal effect
Summary of the method: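 Enzyme and proluciferin substrate are mixed with test chemicals for 10 min, then NADPH regeneration system drives turnover for 1 h at room temperature. A detection reagent halts the reaction; luminescence after 20 min gives relative activity.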

[16] = Human pregnane X receptor (PXR) small molecule agonists, qHTS cell viability counter screen (AID 1346977); note: nearly all actives have a fitted effect of over 50% in size
Summary of the method: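 HepG2 cells stably carrying the PXR-Luc reporter are cultured with 5% charcoal-stripped FBS and treated with compounds for 24hr. CellTiter-Fluor is added at 23hr and fluorescence is read after 1hr.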

[17] = molecular target: Nuclear receptor subfamily 1 group I member 2 (Rattus norvegicus) (UniProt Q9R1A7); test: Rat pregnane X receptor (rPXR) activation by small molecules, qHTS assay (AID 1346983); settings: rPXR luciferase reporter cells, One-Glo luminescence, 24 h; active compounds read high; note: nearly all actives have a fitted effect of over 20% in size
Summary of the method: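 Cell-based rPXR luciferase reporter assay, 2,000 cells per well, rested 5hr at 37 C before compound addition in DMSO, then 24 hr at 37 C. One-Glo reagent was added and luminescence read after 30 min at room temperature.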

[18] = molecular target: Nuclear receptor subfamily 1 group I member 2 (Homo sapiens) (UniProt O75469); test: CYP3A4 induction through human pregnane X receptor (PXR) by small molecules, qHTS assay (AID 1346984); note: nearly all actives have a fitted effect of over 40% in size; note: potency is the fitted concentration of half-maximal effect
Summary of the method: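 qHTS, concentration-response format: HepG2 DPX-2 line, PXR/CYP3A4-luc. Exposure 24 h, 37C. Substrate Luciferin-IPA 3uM final, 3 h. Detection One-Glo, 30 min RT.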

[19] = molecular target: Nuclear receptor subfamily 1 group I member 2 (Homo sapiens) (UniProt O75469); test: Human pregnane X receptor (PXR) activation by small molecules, qHTS assay (AID 1346985); note: nearly all actives have a fitted effect of over 40% in size; note: potency is the fitted concentration of half-maximal effect
Summary of the method: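 DPX-2 cells (HepG2 co-transfected with a PXR response element and a CYP3A4-promoter luciferase construct) were seeded at 2,000 per well, rested 5 hr at 37C, then exposed to DMSO-dissolved compounds for 24 hr. Activation was read as luciferase luminescence.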
% is set by controls: 0 for no effect and ±100 for the full control effect.

Chain of Cytochrome P450 2C9 (Homo sapiens) (P11712 whole entry, looked up): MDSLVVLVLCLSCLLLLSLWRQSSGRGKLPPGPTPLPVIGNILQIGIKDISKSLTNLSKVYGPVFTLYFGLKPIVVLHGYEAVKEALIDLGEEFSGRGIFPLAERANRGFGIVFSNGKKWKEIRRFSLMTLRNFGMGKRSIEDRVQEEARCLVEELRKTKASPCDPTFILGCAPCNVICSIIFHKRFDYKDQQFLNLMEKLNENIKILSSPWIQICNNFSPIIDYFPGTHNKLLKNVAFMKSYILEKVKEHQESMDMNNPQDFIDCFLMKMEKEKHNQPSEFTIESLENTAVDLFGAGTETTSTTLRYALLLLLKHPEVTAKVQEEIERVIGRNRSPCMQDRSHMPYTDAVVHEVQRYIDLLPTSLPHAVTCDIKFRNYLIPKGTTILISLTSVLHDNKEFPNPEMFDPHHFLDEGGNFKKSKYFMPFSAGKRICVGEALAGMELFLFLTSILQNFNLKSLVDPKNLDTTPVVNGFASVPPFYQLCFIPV
Chain of Cytochrome P450 2D6 (Homo sapiens) (P10635 whole entry, looked up): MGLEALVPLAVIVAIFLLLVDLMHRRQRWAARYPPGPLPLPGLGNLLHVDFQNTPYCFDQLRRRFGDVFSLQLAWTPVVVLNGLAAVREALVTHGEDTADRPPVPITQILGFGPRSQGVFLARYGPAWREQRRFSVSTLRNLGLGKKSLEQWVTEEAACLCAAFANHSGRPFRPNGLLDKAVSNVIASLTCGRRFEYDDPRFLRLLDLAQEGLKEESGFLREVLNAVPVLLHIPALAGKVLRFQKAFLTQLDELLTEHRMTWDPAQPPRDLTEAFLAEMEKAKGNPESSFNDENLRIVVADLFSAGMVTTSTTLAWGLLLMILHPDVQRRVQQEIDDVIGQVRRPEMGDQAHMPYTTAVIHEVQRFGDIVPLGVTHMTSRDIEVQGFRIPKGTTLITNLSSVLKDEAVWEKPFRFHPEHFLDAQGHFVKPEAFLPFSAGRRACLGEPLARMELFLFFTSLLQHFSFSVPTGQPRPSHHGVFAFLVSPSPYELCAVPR
Chain of Thyrotropin-releasing hormone receptor (Homo sapiens) (P34981 whole entry, looked up): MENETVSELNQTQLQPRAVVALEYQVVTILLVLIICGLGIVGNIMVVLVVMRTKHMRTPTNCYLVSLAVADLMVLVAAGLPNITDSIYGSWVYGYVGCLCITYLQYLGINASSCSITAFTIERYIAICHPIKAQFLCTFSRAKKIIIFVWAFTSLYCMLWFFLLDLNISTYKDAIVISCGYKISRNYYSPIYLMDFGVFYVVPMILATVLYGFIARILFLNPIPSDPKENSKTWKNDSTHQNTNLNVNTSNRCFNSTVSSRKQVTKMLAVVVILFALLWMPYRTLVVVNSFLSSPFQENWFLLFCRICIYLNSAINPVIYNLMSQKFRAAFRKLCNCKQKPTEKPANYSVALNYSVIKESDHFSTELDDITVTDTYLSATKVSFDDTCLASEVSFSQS
Chain of Cytochrome P450 1A2 (Homo sapiens) (P05177 whole entry, looked up): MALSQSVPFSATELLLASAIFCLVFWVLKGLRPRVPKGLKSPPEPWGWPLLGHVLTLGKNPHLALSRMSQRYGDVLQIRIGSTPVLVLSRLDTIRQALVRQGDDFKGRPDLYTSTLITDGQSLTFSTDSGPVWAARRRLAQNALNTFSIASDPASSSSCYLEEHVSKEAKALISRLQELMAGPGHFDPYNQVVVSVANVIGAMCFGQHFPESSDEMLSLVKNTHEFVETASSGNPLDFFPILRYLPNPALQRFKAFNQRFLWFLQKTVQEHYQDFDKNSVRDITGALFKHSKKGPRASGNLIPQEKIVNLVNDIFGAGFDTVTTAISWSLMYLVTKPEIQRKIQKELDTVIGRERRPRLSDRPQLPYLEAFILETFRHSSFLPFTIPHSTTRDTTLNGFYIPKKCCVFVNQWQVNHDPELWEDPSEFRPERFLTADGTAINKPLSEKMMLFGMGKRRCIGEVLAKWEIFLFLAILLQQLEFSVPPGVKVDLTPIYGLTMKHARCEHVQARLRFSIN
Chain of Cytochrome P450 3A4 (Homo sapiens) (P08684 whole entry, looked up): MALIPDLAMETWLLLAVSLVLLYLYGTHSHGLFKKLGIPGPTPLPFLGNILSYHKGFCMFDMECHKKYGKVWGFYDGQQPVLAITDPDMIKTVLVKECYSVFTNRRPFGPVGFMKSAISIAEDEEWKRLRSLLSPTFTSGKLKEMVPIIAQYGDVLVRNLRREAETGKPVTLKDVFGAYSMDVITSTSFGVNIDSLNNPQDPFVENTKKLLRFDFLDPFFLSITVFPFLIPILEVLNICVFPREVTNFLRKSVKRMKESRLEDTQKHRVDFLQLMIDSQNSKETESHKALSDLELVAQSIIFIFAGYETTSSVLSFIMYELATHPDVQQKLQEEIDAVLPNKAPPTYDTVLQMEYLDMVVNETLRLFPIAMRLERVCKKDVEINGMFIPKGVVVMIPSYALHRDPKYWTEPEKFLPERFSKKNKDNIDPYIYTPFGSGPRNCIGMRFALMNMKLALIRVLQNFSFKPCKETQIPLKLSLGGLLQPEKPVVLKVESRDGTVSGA
Chain of Cytochrome P450 2C19 (Homo sapiens) (P33261 whole entry, looked up): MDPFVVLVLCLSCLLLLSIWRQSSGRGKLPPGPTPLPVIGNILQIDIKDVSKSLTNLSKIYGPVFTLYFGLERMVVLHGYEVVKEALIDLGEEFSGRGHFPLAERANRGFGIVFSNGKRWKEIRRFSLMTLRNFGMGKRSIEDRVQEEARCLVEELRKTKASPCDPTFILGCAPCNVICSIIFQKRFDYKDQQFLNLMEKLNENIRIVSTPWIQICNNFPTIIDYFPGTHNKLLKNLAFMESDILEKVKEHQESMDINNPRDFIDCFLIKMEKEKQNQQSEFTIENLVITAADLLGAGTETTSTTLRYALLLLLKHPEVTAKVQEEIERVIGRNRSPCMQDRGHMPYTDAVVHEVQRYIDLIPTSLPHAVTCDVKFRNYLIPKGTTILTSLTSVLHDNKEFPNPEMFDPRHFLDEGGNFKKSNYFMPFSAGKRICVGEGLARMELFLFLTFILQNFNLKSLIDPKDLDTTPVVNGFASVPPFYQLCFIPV
Chain of Nuclear receptor subfamily 1 group I member 2 (Homo sapiens) (O75469 whole entry, looked up): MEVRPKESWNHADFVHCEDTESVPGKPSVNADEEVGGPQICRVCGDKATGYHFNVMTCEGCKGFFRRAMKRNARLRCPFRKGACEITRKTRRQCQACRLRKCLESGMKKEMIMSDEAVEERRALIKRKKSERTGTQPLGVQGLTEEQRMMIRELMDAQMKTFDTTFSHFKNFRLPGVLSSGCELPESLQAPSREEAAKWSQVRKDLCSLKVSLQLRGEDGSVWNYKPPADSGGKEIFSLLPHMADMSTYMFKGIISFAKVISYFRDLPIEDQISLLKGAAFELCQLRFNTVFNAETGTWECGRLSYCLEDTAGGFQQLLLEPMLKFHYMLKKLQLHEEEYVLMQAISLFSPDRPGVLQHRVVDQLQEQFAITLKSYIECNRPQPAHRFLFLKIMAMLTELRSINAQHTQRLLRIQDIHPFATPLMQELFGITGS
Chain of Voltage-gated inwardly rectifying potassium channel KCNH2 (Homo sapiens) (Q12809 whole entry, looked up): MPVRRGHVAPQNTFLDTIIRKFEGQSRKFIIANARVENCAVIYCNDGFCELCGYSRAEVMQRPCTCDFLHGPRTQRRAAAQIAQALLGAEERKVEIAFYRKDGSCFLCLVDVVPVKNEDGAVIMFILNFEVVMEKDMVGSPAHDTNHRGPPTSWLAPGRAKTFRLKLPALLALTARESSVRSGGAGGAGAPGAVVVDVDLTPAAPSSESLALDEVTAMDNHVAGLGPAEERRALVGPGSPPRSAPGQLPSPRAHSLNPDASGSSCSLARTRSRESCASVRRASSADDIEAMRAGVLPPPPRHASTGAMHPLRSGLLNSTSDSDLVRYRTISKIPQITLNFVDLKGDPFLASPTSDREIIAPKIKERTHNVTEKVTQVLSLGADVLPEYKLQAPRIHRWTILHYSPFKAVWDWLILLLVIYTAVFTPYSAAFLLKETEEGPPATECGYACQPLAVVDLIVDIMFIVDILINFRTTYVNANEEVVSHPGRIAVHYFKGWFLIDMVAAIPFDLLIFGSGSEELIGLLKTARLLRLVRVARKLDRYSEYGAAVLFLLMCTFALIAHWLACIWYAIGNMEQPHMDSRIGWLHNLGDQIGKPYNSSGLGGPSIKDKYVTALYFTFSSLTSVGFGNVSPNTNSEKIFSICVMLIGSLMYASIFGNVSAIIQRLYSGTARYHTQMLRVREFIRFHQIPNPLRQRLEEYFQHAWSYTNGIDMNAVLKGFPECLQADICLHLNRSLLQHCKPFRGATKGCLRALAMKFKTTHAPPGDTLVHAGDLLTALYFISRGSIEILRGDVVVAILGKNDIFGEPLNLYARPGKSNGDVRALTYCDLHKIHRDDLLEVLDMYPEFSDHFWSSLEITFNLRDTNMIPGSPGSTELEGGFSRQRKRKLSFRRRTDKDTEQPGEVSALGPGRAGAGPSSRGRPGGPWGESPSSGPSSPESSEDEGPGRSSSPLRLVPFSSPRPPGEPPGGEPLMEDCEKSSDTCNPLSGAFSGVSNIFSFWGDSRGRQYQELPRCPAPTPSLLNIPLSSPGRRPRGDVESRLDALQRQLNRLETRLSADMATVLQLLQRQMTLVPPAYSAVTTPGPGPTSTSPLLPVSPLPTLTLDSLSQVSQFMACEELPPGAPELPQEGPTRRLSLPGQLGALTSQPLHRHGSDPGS
Chain of Nuclear receptor subfamily 1 group I member 2 (Rattus norvegicus) (Q9R1A7 whole entry, looked up): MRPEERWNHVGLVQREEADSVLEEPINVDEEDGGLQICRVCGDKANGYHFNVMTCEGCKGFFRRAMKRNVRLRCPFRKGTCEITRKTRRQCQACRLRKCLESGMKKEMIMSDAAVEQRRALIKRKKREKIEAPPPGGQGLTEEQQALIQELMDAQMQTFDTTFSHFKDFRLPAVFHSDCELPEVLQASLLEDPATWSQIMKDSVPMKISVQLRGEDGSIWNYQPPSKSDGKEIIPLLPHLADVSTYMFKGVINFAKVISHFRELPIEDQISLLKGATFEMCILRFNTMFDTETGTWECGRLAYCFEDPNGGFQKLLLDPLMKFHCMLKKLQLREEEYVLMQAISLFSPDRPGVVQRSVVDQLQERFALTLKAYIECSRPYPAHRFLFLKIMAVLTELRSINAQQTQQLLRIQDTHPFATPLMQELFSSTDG

O=[N+]([O-])c1c(Cl)cc(Cl)cc1Cl
inactive: outcome [1] | outcome [2] | outcome [3] | outcome [4] | outcome [5] | Potency [6] | outcome [7] | outcome [8] | Potency [9] | Potency [10] | Potency [11] | Potency [12] | Potency [14] | Potency [15]
active: Potency [13] 39.5 µM

OC1(c2ccc(Cl)cc2)CCNCC1
active: Potency [10] 5.49 µM | Potency [11] 3.09 µM
inactive: outcome [1] | outcome [2] | outcome [3] | outcome [16] | outcome [5] | Potency [6] | outcome [7] | outcome [8] | Potency [9] | Potency [14] | Potency [15]

CC(C)NCC(O)c1ccc2ccccc2c1 (stereo unspecified)
active: Potency [10] 2.19 µM | Potency [13] 15.5 µM
inactive: outcome [1] | outcome [2] | outcome [3] | outcome [4] | outcome [5] | Potency [6] | outcome [7] | outcome [8] | Potency [9] | max activation [17] -0.315% | Potency [18] | Potency [19] | Potency [11] | Potency [12] | Potency [14] | Potency [15]

N#CCC(=O)NN
inactive: outcome [1] | outcome [2] | outcome [4] | outcome [16] | outcome [5] | Potency [6] | outcome [7] | outcome [8] | Potency [9] | max activation [17] -4.95% | Potency [18] | Potency [19] | Potency [10] | Potency [12] | Potency [14] | Potency [15]

C=CCN1C[C@H](C(=O)N(CCCN(C)C)C(=O)NCC)C[C@@H]2c3cccc4[nH]cc(c34)C[C@H]21
inactive: outcome [1] | outcome [2] | outcome [3] | outcome [4] | outcome [5] | outcome [7] | max activation [17] -1.45% | Potency [11] | Potency [12] | Potency [13]
active: Potency [9] 29.8 µM | Potency [18] 12.6 µM | Potency [19] 15.8 µM | Potency [10] 2.45 µM | Potency [15] 0.977 µM

CN(C)CCCO[C@@H]1[C@H]2OC(C)(C)O[C@H]2O[C@@H]1C(O)CO (stereo partly specified)
inactive: outcome [1] | outcome [2] | outcome [3] | outcome [16] | outcome [5] | Potency [6] | outcome [7] | outcome [8] | Potency [9] | max activation [17] -3.96% | Potency [18] | Potency [19] | Potency [10] | Potency [11] | Potency [12] | Potency [13] | Potency [14] | Potency [15]

CN(C)CC/C=C1/c2ccccc2COc2ccc(CC(=O)O)cc21
inactive: outcome [1] | outcome [2] | outcome [4] | outcome [16] | outcome [5] | outcome [7] | outcome [8] | Potency [9] | max activation [17] -3.17% | Potency [18] | Potency [19] | Potency [10] | Potency [11] | Potency [12] | Potency [14] | Potency [15]
